Many of the other results were omitted from the sample, so hits are more common in it than they were.
AMPAR-TARP mod: modulates AMPAR-stargazin complexes; hit rate 3.5% among 40,000; calls only at 30 µM; HEK293 GluA2+stargazin, membrane potential dye (FDSS), glutamate EC50; hits were called plate by plate, in both directions; O88602+P19491;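 active means any of four per-well response measures lying three or more SD from its plate-wide compound average, in either direction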
GIRK2 activator: GIRK2 channel activators by thallium flux. HEK293 GIRK2/NPY4 cells, thallium flux fluorescence. activation (% efficacy), % for hits at 37.5 µM. 34,000 tested, under 10 active;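 active means primary screen hit, no activity in plain HEK293 cells, and in GIRK2-only cells above 5% efficacy rising with concentration; inactive means the rest, including fluorescent compounds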;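 further: efficacy is normalized control-subtracted fluorescence 15 s after thallium addition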
Target sequence (P48051 whole entry, looked up): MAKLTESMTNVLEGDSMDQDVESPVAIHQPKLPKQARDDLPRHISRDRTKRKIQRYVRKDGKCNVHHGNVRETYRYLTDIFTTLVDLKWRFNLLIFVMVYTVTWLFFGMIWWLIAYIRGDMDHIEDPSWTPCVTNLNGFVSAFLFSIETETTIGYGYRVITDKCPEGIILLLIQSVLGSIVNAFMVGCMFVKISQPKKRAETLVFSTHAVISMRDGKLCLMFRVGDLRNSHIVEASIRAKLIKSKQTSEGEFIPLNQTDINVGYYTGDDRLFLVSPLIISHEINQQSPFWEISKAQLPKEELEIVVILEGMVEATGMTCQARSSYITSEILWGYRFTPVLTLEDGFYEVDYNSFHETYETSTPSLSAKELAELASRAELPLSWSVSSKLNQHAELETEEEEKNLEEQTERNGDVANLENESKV
Hits are given with their value; – = inactive; · = no result shown; + = active, no number; [ ] = another dose, or the depositor's remark.

SMILES	AMPAR-TARP mod	GIRK2 activator
Cc1nnsc1C(=O)Nc1ccc2c(c1)N(C(=O)C1CC1)CC2	–	–
COc1nn(C)cc1C(=O)NCC(=O)NCC(F)(F)F	–	–
CCOc1ccc(C(C)C)cc1S(=O)(=O)NCCOc1ccc(-c2ccccc2)nn1	+	–
COC(=O)c1ccc(NC(=O)C(=O)NCC2(c3ccccc3)CCOCC2)cc1	–	–
Cn1c(=O)c2c(nc3n2CC(c2ccc(F)cc2)=NN3CC(N)=O)n(C)c1=O	+	·
O=C(c1ccc(Br)o1)N(C(=O)N1CCCCC1)c1cccc(Cl)c1	–	–
COc1ccc(SCCC(=O)Nc2nnc(-c3cc(C)n(C)n3)o2)cc1	–	–
CC(C)(C)n1nc2c(c1-n1cccc1)CN(C(=O)c1cc3ccccc3oc1=O)C2	+	–
O=C(NCCN1CCN(C(=O)c2cccs2)CC1)c1cc(-c2ccccc2)on1	–	–
CCOC(=O)N1CCN(C(=O)c2nn(-c3ccc(F)cc3)cc2OCC)CC1	–	–
OCCN1CCN(CC(O)COC23CC4CC(CC(C4)C2)C3)CC1 (configuration not stated)	–	·
CCCc1ccc(S(=O)(=O)NCC2CCN(Cc3ccco3)CC2)cc1	+	–
CCOc1cn(-c2ccc(F)cc2)nc1C(=O)N1CC(C)CC(C)C1 (configuration not stated)	+	–
COc1ccc(C)cc1NC(=O)c1ccc(=O)n(Cc2cc(C)ccc2C)c1	–	–
O=C(NCCCn1cccc1)c1ccccc1	+	–
CCOc1cc(C(=O)Nc2nnc(-c3ccc(C)c(C)c3)o2)cc(OCC)c1OCC	–	–
CC1CS(=O)(=O)N(c2cccc(C(=O)NCc3ccc4c(c3)OCO4)c2)C1=O (configuration not stated)	–	–
CCC(C)NC(=O)c1cc2cccc(OC)c2oc1=O (configuration not stated)	–	–
COc1ccc(F)cc1S(=O)(=O)Nc1cccc(-c2ccc(=O)n(C)n2)c1	+	–
O=C(Nc1cccc(C(F)(F)F)c1)C1CCCN(C(=O)Nc2cccs2)C1 (configuration not stated)	+	–
COc1cc(/C=C2\SC(=S)N(c3ccc(C(=O)O)c(O)c3)C2=O)ccc1O	+	·
O=C(NCCOc1ccc(F)cc1)c1ccc([N+](=O)[O-])cc1	–	–
CCCC(=O)NCc1cc(-c2nn(C)c(=O)c3ccccc23)ccc1OC	–	·
CSc1ccccc1NC(=O)c1ccc(=O)n(Cc2cc(C)ccc2C)c1	+	–
Cc1cc(C)c2c(n1)nn1c(NCCOCCO)cc(C)nc21	+	–
SMILES	AMPAR-TARP mod	GIRK2 activator
COc1ccc(-c2cc(C(F)(F)F)nc(SCC(=O)N3CCCC3)n2)cc1OC	–	·
CCC(=O)c1ccc(OCC(O)CN2CCN(C)CC2)cc1 (configuration not stated)	–	–
O=C(c1ccc(F)cc1Cl)N1CC(c2nc(-c3ccsc3)no2)C1	·	–
CCOC(=O)c1c(C)c(C(=O)NCc2ccco2)c(C)n1CC	+	–
CN(C1CCCC1)S(=O)(=O)c1ccc(C(=O)Nc2nc3cc4c(cc3s2)OCO4)cc1	–	·
COc1ccc(C2=NN(S(=O)(=O)c3ccccc3)C(c3ccc4nccnc4c3)C2)cc1 (configuration not stated)	–	·
O=c1c(O)c(-c2ccccc2)oc2ccccc12	–	·
O=C(/C=C/c1ccccc1)NCC1CCN(C(=O)c2cc3ccccc3o2)CC1	+	–
COc1ccc(F)cc1S(=O)(=O)Nc1ccc(-c2ccc(=O)n(C)n2)cc1	–	–
CC1CN(CC(O)COc2ccccc2-c2ccccc2)CC(C)O1 (configuration not stated)	–	–
O=C(Nc1cccc(-c2cnc3n2CCC3)c1)c1ccc(Br)o1	+	–
CS(=O)(=O)N1CCC(CNC(=O)C2CCCCC2)CC1	+	–
CC(NC(=O)CCCc1nnc2c(=O)n(-c3ccc(Cl)cc3)ccn12)c1ccccc1 (configuration not stated)	–	·
CCCC(=O)Nc1ccc(S(=O)(=O)N2CCN(c3ccc4nncn4n3)CC2)cc1	+	–
Cc1cc(C)n(CCNC(=O)Cn2c3c(c4ccccc42)CCC3)n1	–	–
O=C(N(CCc1ccccc1)Cc1ccccn1)C12CC3CC(CC(C3)C1)C2	+	–
CCOc1ccc(-n2c(-c3ccccc3)cn3c4c(=O)n(C(C)C(C)=O)c(=O)n(C)c4nc23)cc1 (configuration not stated)	–	·
COc1cccc(CNC(=O)C(=O)NCCC2CCCCN2S(=O)(=O)c2cc(C)ccc2C)c1 (configuration not stated)	–	·
O=C(NCCCn1nc(-c2ccccc2)ccc1=O)c1ccco1	–	–
O=c1c2nc(N3CCOCC3)sc2c(-c2ccco2)nn1Cc1cccc(F)c1	–	–
NC(=S)c1cc2ccc(O)cc2oc1=O	–	·
O=C(Nc1nnc(Cc2cccs2)o1)c1cccc(N2C(=O)CCC2=O)c1	–	–
O=C1CC(NC(=O)Nc2ccccc2)CN1 (configuration not stated)	·	–
O=S(=O)(NCCCN1CCOCC1)c1ccc(Cl)c(Cl)c1	–	–
CS(=O)(=O)c1cccc(S(=O)(=O)Nc2ccc([N+](=O)[O-])cc2)c1	·	–
SMILES	AMPAR-TARP mod	GIRK2 activator
Cc1cc(C)c2c(n1)nn1c(NCCC3=CCCCC3)cc(C)nc21	–	–
CN(C)c1cccc(C(=O)N2CC(c3nc(-c4cccc(C(F)(F)F)c4)no3)C2)c1	·	–
Cc1cc(=O)[nH]c(-n2nc(C)c(CCC(=O)N3CCCCC3C)c2C)n1 (configuration not stated)	–	–
Cc1cc(C)c(C)c(Cn2c(CCCO)nc3ccccc32)c1C	+	–
CC(C)CCn1c(C2CC(=O)N(Cc3ccccc3)C2)nc2ccccc21 (configuration not stated)	+	·
COc1cc2ccccc2cc1C(=O)Nc1ccc2ncsc2c1	–	–
COCCn1c(SCc2ccccc2)nnc1-c1cn(C)nc1OC	–	–
COc1ccc(-c2nn(C)c(=O)c3ccccc23)cc1CNC(=O)COc1cccc(C)c1	+	·
O=C(Nc1nc2ccc(Cl)cc2s1)c1cc(=O)c(OCc2ccc(F)cc2)co1	–	–
Cc1noc(C2CN(S(=O)(=O)c3cccc(Cl)c3C)C2)n1	+	–
COc1ccc(C(=O)N2c3ccccc3CC2C(N)=O)c(OC)c1 (configuration not stated)	–	–
O=C(NCCOc1cccc(C(F)(F)F)c1)c1ccc([N+](=O)[O-])cc1	+	–
CCOc1ccc(OCCNC(=O)c2cccc(C(F)(F)F)c2)cc1	–	–
CNC(=O)C1Cc2ccccc2N1C(=O)c1ccc(OC(C)C)cc1 (configuration not stated)	–	–
COc1cccc(NC(=O)c2ccc(=O)n(Cc3cccc([N+](=O)[O-])c3)c2)c1	–	–
C=CCn1c(N)c(C(=O)NC(C)CC)c2nc3ccccc3nc21 (configuration not stated)	–	–
CC(=O)Nc1ccc(S(=O)(=O)NCC2CCN(Cc3ccco3)CC2)cc1	–	–
Cc1ccc(-c2noc(-c3cn(CC(=O)Nc4ccc(C)cc4C)c4nc(C)ccc4c3=O)n2)cc1	–	–
CCOC(=O)c1scc(-c2ccc(C)cc2)c1S(=O)(=O)N1CCN(c2ccccn2)CC1	+	–
O=C(Cc1cccc2ccccc12)NCC1CCN(C(=O)COc2ccccc2)CC1	+	–
CSc1ccc(CC(=O)Nc2nc(-c3cccs3)cs2)cc1	–	·
CC(O)CNC(=O)C(=O)Nc1ccc([N+](=O)[O-])cc1 (configuration not stated)	+	·

Assay outcomes as filed in PubChem BioAssay.
